B1: SPIDR, Q14159 (peptide)
chain: GAAASLSEAWLRAGEG
B2: C9orf131, Q5VYM1 (peptide)
chain: STPLPEPHIDLELVWR
B3: RIMBP3, Q9UFD9 (peptide)
chain: AGSQAQELAEAWEGAR
B4: ZFHX4, Q86UP3 (peptide)
chain: GHPELSEAELQQLYAS
B5: AATF, Q9NY61 (peptide)
chain: DPNDQVAMGRQWLAIQ
B6: RIMBP2, O15034 (peptide)
chain: RMDEAWEQSRAPGPVH
B7: EVI5, O60447 (peptide)
chain: VKDLEEHWQRHLARTT
B8: SYCE3, A1L190 (peptide)
chain: EMEKNWQELLHETKQR
B9: FAM186B, Q8IYM0 (peptide)
chain: WEEEFGREMRRQLWLE
B10: NR3C2, P08235 (peptide)
chain: SLPEGLDMERRWGQVS
B11: KRT77, Q7Z794 (peptide)
chain: DAEERGEQALQDAWQK
B12: CBFA2T2, O43439 (peptide)
chain: LTEREWADEWKHLDHA
B13: NEDD9, Q14511 (peptide)
chain: GGLEGWWLASLHGRQG
B14: TBC1D15, Q8TC07 (peptide)
chain: LNSYEAEWDMVNTVSF
B15: CHTF18, Q8WVB6 (peptide)
chain: PPPSPEDLAELWGHGV
B16: PPP1R9B, Q96SB3 (peptide)
chain: RMEKLEGYWGEAQSLA
B17: CACNA1H, O95180 (peptide)
chain: LSGEHAYLQSSWNLLD
B18: SMG7, Q92540 (peptide)
chain: VLMESLKSIWSSSMMH
B19: WDR13, Q9H1Z4 (peptide)
chain: MAAVWQQVLAVDARYN
B20: HECW2, Q9P2P5 (peptide)
chain: SATVPDQEELGEVWQR
B21: SUGP1, Q8IWZ8 (peptide)
chain: DMQLLWEKAVQQHQHG
B22: ETV5, P41161 (peptide)
chain: QLQEAWLAEAQVPDDE
B23: ELOA2, Q8IYF1 (peptide)
chain: DLSEAWMQANYDPLSD
B24: GPATCH2L, Q9NWQ4 (peptide)
chain: SEQNKLGELWEEMALS
B25: PIP5K1C, O60331 (peptide)
chain: KLEHTWKALVHDGDTV
B26: ARHGAP18, Q8N392 (peptide)
chain: ELEEEWLKEAGLSNLF
B27: SNTA1, Q13424 (peptide)
chain: LQALLAATSTAGSQDI
B28: IRF5, Q13568 (peptide)
chain: ELHHIWQSQQRLQPVA
B29: AGGF1, Q8N302 (peptide)
chain: EVQTENHAPWSISDYF
B30: ARHGAP27, Q6ZUM4 (peptide)
chain: DSHVSLETEWGQYWDE
B31: DENND2D, Q9H6A0 (peptide)
chain: DFSSLLHALSFEQILQ

Experiments:
[1] = target: PEX14 16-84, O75381
[2] = target: SIN3A 295-383, Q96ST3
Chain of SIN3A 295-383, Q96ST3 (Q96ST3 295-383): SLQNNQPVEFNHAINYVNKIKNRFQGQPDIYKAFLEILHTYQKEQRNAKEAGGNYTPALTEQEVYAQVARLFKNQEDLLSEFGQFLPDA

Chain of PEX14 16-84, O75381 (O75381 16-84): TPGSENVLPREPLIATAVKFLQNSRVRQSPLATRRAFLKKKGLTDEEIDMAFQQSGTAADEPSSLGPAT

Row | Binder | selected by phage display [1] | selected by phage display [2]
1 | B1 | confidence 2 (active) | –
2 | B2 | confidence 2 (active) | –
3 | B3 | confidence 2 (active) | –
4 | B4 | confidence 2 (active) | –
5 | B5 | confidence 3 (active) | –
6 | B6 | confidence 2 (active) | –
7 | B7 | confidence 3 (active) | –
8 | B8 | confidence 2 (active) | –
9 | B9 | confidence 2 (active) | –
10 | B10 | confidence 2 (active) | –
11 | B11 | confidence 2 (active) | –
12 | B12 | confidence 4 (active) | –
13 | B13 | confidence 4 (active) | –
14 | B14 | confidence 2 (active) | –
15 | B15 | confidence 3 (active) | –
16 | B16 | confidence 3 (active) | –

Row | Binder | selected by phage display [1] | selected by phage display [2]
17 | B17 | confidence 2 (active) | –
18 | B18 | confidence 3 (active) | –
19 | B19 | confidence 3 (active) | –
20 | B20 | confidence 3 (active) | –
21 | B21 | confidence 2 (active) | –
22 | B22 | confidence 3 (active) | –
23 | B23 | confidence 3 (active) | –
24 | B24 | confidence 3 (active) | –
25 | B25 | confidence 3 (active) | –
26 | B26 | confidence 2 (active) | –
27 | B27 | – | confidence 2 (active)
28 | B28 | confidence 3 (active) | –
29 | B29 | confidence 2 (active) | –
30 | B30 | confidence 3 (active) | –
31 | B31 | – | confidence 2 (active)
